Source: PubChem BioAssay
The list shows a part of the results. Active and inactive are the calls of the source.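 The calls were made as follows, unless noted: active = mean inhibition above the low-control mean inhibition plus three low-control SD (cut at about 11% in these data); inactive = the rest.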

Target: Receptor-interacting serine/threonine-protein kinase 2 (Homo sapiens) (UniProt O43353)
Assay: NOD2-RIPK2 binding disruptors, retest, confirmation, fluorescence, CHO cells, BLA complementation, triplicate (AID 624370;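 active = mean inhibition across replicates above a set limit taken from the earlier primary screen, cut at about 21% in these data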;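 also: 0% = DMSO-only wells and the high end = clavulanate BLA-blocked wells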)
Settings: CCF4 FRET, at 4.98 µM, stronger effect = higher value

Chain of Receptor-interacting serine/threonine-protein kinase 2 (Homo sapiens) (O43353 whole entry, looked up): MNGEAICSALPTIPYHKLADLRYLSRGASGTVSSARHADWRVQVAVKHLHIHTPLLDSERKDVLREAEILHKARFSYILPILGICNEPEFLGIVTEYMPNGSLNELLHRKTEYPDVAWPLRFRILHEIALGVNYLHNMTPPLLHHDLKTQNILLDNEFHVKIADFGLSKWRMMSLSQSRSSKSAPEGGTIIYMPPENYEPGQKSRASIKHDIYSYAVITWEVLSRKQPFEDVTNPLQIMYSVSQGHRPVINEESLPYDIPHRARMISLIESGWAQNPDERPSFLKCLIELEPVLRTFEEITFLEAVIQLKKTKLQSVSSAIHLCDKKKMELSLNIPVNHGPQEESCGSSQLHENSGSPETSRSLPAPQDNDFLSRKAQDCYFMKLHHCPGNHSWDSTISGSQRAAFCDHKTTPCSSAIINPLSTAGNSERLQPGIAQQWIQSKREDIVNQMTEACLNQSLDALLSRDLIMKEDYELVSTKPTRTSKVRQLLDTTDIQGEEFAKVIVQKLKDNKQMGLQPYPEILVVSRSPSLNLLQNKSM

Structure (SMILES)	inhibition
O=C1C(=O)N(CC2COc3ccccc3O2)c2ccccc21 (stereo not drawn)	-7.75% (inactive)
COc1ccc(C(C[N+](=O)[O-])n2nc(C)cc2C)cc1 (stereo not drawn)	40.9% (active)
O=C1CC(C(F)(F)C(F)(F)C(F)(F)C(F)(F)F)=Nc2ccccc2N1	-1.13% (inactive)
O=C(Cc1csc(Nc2nc(=S)[nH]c3ccccc23)n1)NCCCN1CCN(c2cccc(Cl)c2)CC1	38% (active)
CC(=O)Nc1ccc(C=Cc2ccc([N+](=O)[O-])cc2)cc1	21.3% (active)
CC(C)(C)OC(=O)N1CCC(NC(=O)c2[nH]cnc2C(=O)N[C@@H](Cc2ccccc2)C(=O)OCc2ccccc2)CC1	16.1% (inactive)
O=C(CSc1ncn[nH]1)Nc1nc(-c2cccc([N+](=O)[O-])c2)cs1	2.59% (inactive)
O=C(NN=Cc1ccc(N2CCOCC2)cc1)c1cc2ccccc2cc1O	0.56% (inactive)
Cc1nnc(SCC(=O)Nn2cnnc2)s1	-0.84% (inactive)
O[C@H]1C[C@H](c2ccc(Cl)cc2)N(Cc2cccs2)C[C@@H]1n1cc(C2CC2)nn1	-0.97% (inactive)
Cc1ccc(NC(=O)Cn2sc3ccccc3c2=O)cc1	33.2% (active)
COc1ccc(C2=CC(c3cccc(OC)c3)n3nnnc3N2)cc1 (stereo not drawn)	3.71% (inactive)
COc1cccc2sc(N(CCCN(C)C)C(=O)CCS(=O)(=O)c3ccccc3)nc12	40.3% (active)
O=C(CCN1CCc2ccccc2C(O)(c2ccccc2)C1)c1ccc2c(c1)OCCO2 (stereo not drawn)	3.17% (inactive)
CN1CCN(/N=C/c2ccc(-c3ccc([N+](=O)[O-])cc3)o2)CC1	17.4% (inactive)
O=[N+]([O-])/C=C/c1ccc2c(ccn2Cc2ccccc2)c1	83.3% (active)
COc1ccc(NC(=O)C(c2ccncc2)n2c(=O)c(-c3cc4ccccc4[nH]3)nc3ccccc32)cc1 (stereo not drawn)	39.5% (active)
C[C@H]1CN([C@@H](C)CO)C(=O)c2cc(-c3cccc(F)c3)cnc2O[C@@H]1CN(C)S(C)(=O)=O	-4.32% (inactive)
Cc1cccc(-n2ncc(Cl)c(Cl)c2=O)c1	31.5% (active)

System: not listed separately
Assay: beta-lactamase reporter inhibitors in CHO cells, confirmation, artefact control for NOD2-RIPK2 interaction inhibitor project, cell-based, CHO-K1 CMV-bla, CCF4 FRET, fluorescence (AID 624371);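 also: 0% = DMSO only wells and 100% = clavulanate high control wells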
Settings: CCF4 FRET ratio, counterscreen, at 4.98 µM, stronger effect = higher value

Structure (SMILES)	inhibition
O=C1C(=O)N(CC2COc3ccccc3O2)c2ccccc21 (stereo not drawn)	-10.2% (inactive)
COc1ccc(C(C[N+](=O)[O-])n2nc(C)cc2C)cc1 (stereo not drawn)	-5.9% (inactive)
O=C1CC(C(F)(F)C(F)(F)C(F)(F)C(F)(F)F)=Nc2ccccc2N1	0.83% (inactive)
O=C(Cc1csc(Nc2nc(=S)[nH]c3ccccc23)n1)NCCCN1CCN(c2cccc(Cl)c2)CC1	55.8% (active)
CC(=O)Nc1ccc(C=Cc2ccc([N+](=O)[O-])cc2)cc1	33.9% (active)
CC(C)(C)OC(=O)N1CCC(NC(=O)c2[nH]cnc2C(=O)N[C@@H](Cc2ccccc2)C(=O)OCc2ccccc2)CC1	-4.79% (inactive)
O=C(CSc1ncn[nH]1)Nc1nc(-c2cccc([N+](=O)[O-])c2)cs1	3.63% (inactive)
O=C(NN=Cc1ccc(N2CCOCC2)cc1)c1cc2ccccc2cc1O	2.74% (inactive)
Cc1nnc(SCC(=O)Nn2cnnc2)s1	-0.41% (inactive)
O[C@H]1C[C@H](c2ccc(Cl)cc2)N(Cc2cccs2)C[C@@H]1n1cc(C2CC2)nn1	0.34% (inactive)
Cc1ccc(NC(=O)Cn2sc3ccccc3c2=O)cc1	3.75% (inactive)
COc1ccc(C2=CC(c3cccc(OC)c3)n3nnnc3N2)cc1 (stereo not drawn)	10.4% (active)
COc1cccc2sc(N(CCCN(C)C)C(=O)CCS(=O)(=O)c3ccccc3)nc12	8.45% (inactive)
O=C(CCN1CCc2ccccc2C(O)(c2ccccc2)C1)c1ccc2c(c1)OCCO2 (stereo not drawn)	-1.26% (inactive)
CN1CCN(/N=C/c2ccc(-c3ccc([N+](=O)[O-])cc3)o2)CC1	23.5% (active)
O=[N+]([O-])/C=C/c1ccc2c(ccn2Cc2ccccc2)c1	7.27% (inactive)
COc1ccc(NC(=O)C(c2ccncc2)n2c(=O)c(-c3cc4ccccc4[nH]3)nc3ccccc32)cc1 (stereo not drawn)	61.5% (active)
C[C@H]1CN([C@@H](C)CO)C(=O)c2cc(-c3cccc(F)c3)cnc2O[C@@H]1CN(C)S(C)(=O)=O	-1.39% (inactive)
Cc1cccc(-n2ncc(Cl)c(Cl)c2=O)c1	2.52% (inactive)
